# According to the supplement of paper PMC8728848:
# This excerpt belongs to a sample that is enriched for the strongest signals.
# B1: Di AAL2 (Agrocybe aegerita) (protein)
# chain: MTSNVITQDLPIPVASRGFADIVGFGLDGVVIGRNAVNLQPFLAVKNFAQNAGGWLTTKHVRLIADTTGTGKGDIVGFGNAGVYVSVNNGKNTFADPPKMVIANFGYDAGGWRVEKHLRYLADIRKIGRADIIGFGEKGVLVSRNNGGLNFGPATLVLKDFGYDAGGWRLDRHLRFLADVTGNGHLDIVGFGDKHVFISRNNGDGTFAPAKSVIDNFCIDAGGWKIGDHPRFVADLTGDGTADIIGCGKAGCWVALNNGGGVFGQVKLVINDFGTDKGWQAAKHPRFIADLTGNGRGDVVGFGNAGVYVALNNGDGTFQSAKLVLKDFGVQQGWTVSKHRRFVVDLTGDGCADIIGFGEKETLVSYNDGKGNFGPVKALTNDFSFSGGKWAPETTVCWMANLDSSRHPAPAPMTSNVITQDLPIPVASRGFADIVGFGLDGVVIGRNAVNLQPFLAVKNFAQNAGGWLTTKHVRLIADTTGTGKGDIVGFGNAGVYVSVNNGKNTFADPPKMVIANFGYDAGGWRVEKHLRYLADIRKIGRADIIGFGEKGVLVSRNNGGLNFGPATLVLKDFGYDAGGWRLDRHLRFLADVTGNGHLDIVGFGDKHVFISRNNGDGTFAPAKSVIDNFCIDAGGWKIGDHPRFVADLTGDGTADIIGCGKAGCWVALNNGGGVFGQVKLVINDFGTDKGWQAAKHPRFIADLTGNGRGDVVGFGNAGVYVALNNGDGTFQSAKLVLKDFGVQQGWTVSKHRRFVVDLTGDGCADIIGFGEKETLVSYNDGKGNFGPVKALTNDFSFSGGKWAPETTVCWMANLDSSRH
# Experiments:
# Assay in all cases: glycan array binding signal (z-score within array); higher = stronger binding
# Conditions in all cases: glycan notation: IUPAC condensed, linker removed
# [1] = target: GlcNAc(b1-3)Gal(b1-4)GlcNAc(b1-3)Gal(b1-4)GlcNAc(b1-3)Gal(b1-4)GlcNAc(b1-3)Gal(b1-4)GlcNAc(b1-2)Man(a1-3)[GlcNAc(b1-3)Gal(b1-4)GlcNAc(b1-3)Gal(b1-4)GlcNAc(b1-3)Gal(b1-4)GlcNAc(b1-3)Gal(b1-4)GlcNAc(b1-2)Man(a1-6)]Man(b1-4)GlcNAc(b1-4)[Fuc(a1-6)]GlcNAc
# Method in brief: (§1)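 The binding signal is a Z-score computed within each array. Data were drawn from 3228 arrays in the Consortium for Functional Glycomics database, restricted to those with a known protein sequence. Scores were averaged over arrays of the same protein sequence at different concentrations or buffers, and over linkers, and negative values can be taken as non-binding.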
# [2] = target: GlcNAc(b1-3)Gal(b1-4)GlcNAc(b1-3)Gal(b1-4)GlcNAc(b1-3)Gal(b1-4)GlcNAc(b1-3)Gal(b1-4)GlcNAc(b1-2)[GlcNAc(b1-3)Gal(b1-4)GlcNAc(b1-3)Gal(b1-4)GlcNAc(b1-3)Gal(b1-4)GlcNAc(b1-3)Gal(b1-4)GlcNAc(b1-6)]Man(a1-6)[GlcNAc(b1-3)Gal(b1-4)GlcNAc(b1-3)Gal(b1-4)GlcNAc(b1-3)Gal(b1-4)GlcNAc(b1-3)Gal(b1-4)GlcNAc(b1-2)Man(a1-3)]Man(b1-4)GlcNAc(b1-4)[Fuc(a1-6)]GlcNAc
# Method in brief: as §1
# [3] = target: Man(a1-3)[Man(a1-6)]Man(a1-6)[Man(a1-3)]Man(b1-4)GlcNAc(b1-4)GlcNAc
# Method in brief: as §1
# [4] = target: Man(a1-3)[Man(a1-6)]Man(b1-4)GlcNAc(b1-4)[Fuc(a1-6)]GlcNAc
# Method in brief: as §1
# [5] = target: Neu5Ac(a2-3)Gal(b1-3)[Neu5Ac(a2-6)]GlcNAc(b1-3)[Fuc(a1-3)[Gal(b1-4)]GlcNAc(b1-6)]Gal(b1-4)Glc
# Method in brief: as §1
# [6] = target: Neu5Ac(a2-3)Gal(b1-4)GlcNAc(b1-6)GalNAc
# Method in brief: as §1
# [7] = target: Neu5Ac(a2-3)Gal(b1-4)[Fuc(a1-3)]GlcNAc(b1-6)[Gal(b1-3)]GalNAc
# Method in brief: as §1
# [8] = target: Neu5Ac(a2-3)[GalNAc(b1-4)]Gal(b1-4)GlcNAc(b1-3)GalNAc
# Method in brief: as §1
# [9] = target: Neu5Ac(a2-6)Gal(b1-4)GlcNAc(b1-2)Man(a1-3)[GlcNAc(b1-4)][Neu5Ac(a2-6)Gal(b1-4)GlcNAc(b1-2)Man(a1-6)]Man(b1-4)GlcNAc(b1-4)GlcNAc
# Method in brief: as §1
# [10] = target: Neu5Ac(a2-6)Gal(b1-4)GlcNAc(b1-3)[Neu5Ac(a2-6)Gal(b1-4)GlcNAc(b1-6)]GalNAc
# Method in brief: as §1
# [11] = target: Neu5Ac(a2-6)GlcNAc(b1-4)GlcNAc(b1-4)GlcNAc
# Method in brief: as §1
# [12] = target: Neu5Ac(a2-8)Neu5Ac(a2-3)[GalNAc(b1-4)]Gal(b1-4)Glc
# Method in brief: as §1
# [13] = target: Neu5Ac(a2-8)Neu5Ac(a2-8)Neu5Ac(a2-3)[Gal(b1-3)GalNAc(b1-4)]Gal(b1-4)Glc
# Method in brief: as §1
# [14] = target: Neu5Ac(a2-8)Neu5Ac(a2-8)Neu5Ac(a2-3)[GalNAc(b1-4)]Gal(b1-4)Glc
# Method in brief: as §1
binder,measurement,setting,value
B1,glycan array binding signal (z-score),[1],5.09
same,glycan array binding signal (z-score),[2],5.69
same,glycan array binding signal (z-score),[3],-0.333
same,glycan array binding signal (z-score),[4],-0.327
same,glycan array binding signal (z-score),[5],-0.313
same,glycan array binding signal (z-score),[6],-0.218
same,glycan array binding signal (z-score),[7],-0.336
same,glycan array binding signal (z-score),[8],-0.285
same,glycan array binding signal (z-score),[9],-0.319
same,glycan array binding signal (z-score),[10],-0.251
same,glycan array binding signal (z-score),[11],-0.302
same,glycan array binding signal (z-score),[12],-0.29
same,glycan array binding signal (z-score),[13],-0.297
same,glycan array binding signal (z-score),[14],-0.284
